# Source: PubChem (National Center for Advancing Translational Sciences (NCATS))
# In the library only some 15% were active in any assay of this set; here they are far more common.
# VP16 counter – VP16 counterscreen qHTS for inhibitors of ROR gamma transcriptional activity; Potency, µM (series often up to 53.6 µM), for inactives: top-dose activity, negative = inhibition, hits mostly inhibitors; 3.5% of 310,000 active; AID 2546, 2010; Drosophila S2 Gal4-VP16 UAS-luciferase, luminescence, 20 h;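 also: Gal4-VP16 expression switched on by copper sulfate through the metallothionein promoter; nearly all actives have a fitted effect of over 50% in size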
# RORg inh – qHTS for inhibitors of ROR gamma transcriptional activity | Drosophila S2 Gal4-RORgamma UAS-luciferase reporter, 20 h | Nuclear receptor ROR-gamma (Mus musculus), P51450 | Potency, µM (top dose mostly 53.6 µM), inactives show at the highest dose activity change, negative = inhibition, usual class: inhibitors | 5.4% of 310,000 active; also: nearly all actives have a fitted effect of over 60% in size
# Target sequence (P51450 whole entry, looked up, the tested form may be a part): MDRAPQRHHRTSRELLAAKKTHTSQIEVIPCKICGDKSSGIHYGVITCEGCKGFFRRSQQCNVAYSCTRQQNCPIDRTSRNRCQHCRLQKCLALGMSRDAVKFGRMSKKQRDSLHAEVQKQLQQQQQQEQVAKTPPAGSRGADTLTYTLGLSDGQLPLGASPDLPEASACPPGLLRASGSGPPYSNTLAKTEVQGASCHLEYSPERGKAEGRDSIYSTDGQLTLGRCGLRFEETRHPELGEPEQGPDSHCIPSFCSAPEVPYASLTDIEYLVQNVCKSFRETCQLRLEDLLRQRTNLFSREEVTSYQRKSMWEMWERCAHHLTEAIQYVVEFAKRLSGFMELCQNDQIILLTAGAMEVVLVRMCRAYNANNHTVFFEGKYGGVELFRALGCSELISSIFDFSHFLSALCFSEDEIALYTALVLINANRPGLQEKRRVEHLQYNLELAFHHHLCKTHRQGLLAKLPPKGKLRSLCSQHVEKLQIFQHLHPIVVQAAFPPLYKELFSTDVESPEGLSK
#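 Compounds are pin-transferred onto Drosophila Schneider cells expressing a copper-inducible Gal4–ROR gamma transactivation domain fusion. After 1 hr, copper sulfate is added to 700 uM final; luciferase is read 20 hr later.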
# ELG1 DNA repair – qHTS screen for small molecules that inhibit ELG1-dependent DNA repair in human embryonic kidney (HEK293T) cells expressing luciferase-tagged ELG1; 2.3% of 330,000 active; AID 504467, 2011; HEK293T ELG1-luciferase reporter, luminescence, 16 h; DNA damage induced by 5-fluorouridine; Potency, µM (series often up to 46.1 µM), inactives show top-dose activity change, negative = inhibition, actives largely listed as inhibitors; also: nearly all actives have a fitted effect of over 55% in size
#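 Reporter activity after DNA damage by 5-fluorouridine is monitored. Compound-treated cells incubate 16 hr at 37 °C, then ONE-Glo is added for 30 min before luminescence reading.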
# ALOX12 inh – Primary qHTS assay for inhibitors of human arachidonate 12S-lipoxygenase (ALOX12): Round 2. Polyunsaturated fatty acid lipoxygenase ALOX12 (Homo sapiens), P18054. purified 12hLO, xylenol orange hydroperoxide absorbance. Potency, µM (doses to about 108 µM), for the others: top-dose activity change, negative = inhibition, hits mostly inhibitors. 1.1% of 580,000 active. AID 1671190, 2021
#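 Purified human 12hLO (150 nM final) in 25 mM Hepes, 0.01% Triton X-100, pH 7.0 was preincubated 15 min at room temperature with compound. Then 40 uM arachidonic acid was added, 30 min. Hydroperoxide was read by Fe-XO absorbance ratio 573/405 nm.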
# TDP1 cell CPT – qHTS for Inhibitors of human tyrosyl-DNA phosphodiesterase 1 (TDP1): qHTS in cells in presence of CPT; chicken DT40 Tdp1-/-;hTDP1 cells + 20 nM CPT, ATP luminescence, 48 h; AID 686979, 2013; Potency, µM (highest dose often 46.2 µM), for inactives: top-dose activity change, negative = growth inhibition, actives largely listed as inhibitors; 12% of 420,000 active; also: nearly all actives have a fitted effect of over 55% in size
#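 Cell growth measured by CellTiter-Glo luminescence after a minimum 48 h, 37 C compound exposure with 20 nM CPT in Tdp1-knockout DT40 cells stably expressing hTDP1, seeded 400/well; qHTS titration format.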
# DT40 TDP1 no CPT – qHTS for Inhibitors of human tyrosyl-DNA phosphodiesterase 1 (TDP1): qHTS in cells in absence of CPT; DT40 Tdp1-/- hTDP1 cells, no CPT, ATP luminescence, 48 h; Potency, µM (series often up to 46.2 µM), for inactives: at the top dose activity change, negative = growth inhibition, hits mostly inhibitors; 15% of 420,000 active; AID 686978, 2013; also: nearly all actives have a fitted effect of over 55% in size
#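 Cells were dispensed at 400 per well, compounds added by pin tool, plates incubated ≥48 hr at 37 °C, then CellTiter-Glo added for 30 min at room temperature before luminescence reading. Line: DT40 Tdp1-/- complemented with hTDP1; camptothecin omitted.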
# An asterisk follows results filed as active; i = inactive; ? = inconclusive; nt = not tested or not shown; ! = not active in a repeat; [ ] = remark or other dose. Calls follow the shape of the dose curve; as a rule, active = well fitted curve in the direction sought with a large enough effect; inconclusive = small, poorly fitted or top-dose-only effect, or another doubt; inactive = no such curve, though single readings can be large; an effect the other way counts as inactive or inconclusive. % is scaled to controls: 0 for no effect and ±100 for the full control effect; potency is read from the fitted curve at half-maximal effect.
SMILES,VP16 counter,RORg inh,ELG1 DNA repair,ALOX12 inh,TDP1 cell CPT,DT40 TDP1 no CPT
O=C1CCC[C@@H]2[C@H]3CCCN4CCC[C@@H](CN12)[C@@H]34,nt,nt,nt,-13.0%[57.4 µM],nt,nt
O=C1NC2(CCN(Cc3ccccn3)C2)OCc2ccccc21 (stereo unspecified),nt,nt,nt,47.4%[176 µM],nt,nt
COc1ccc(OCCn2c(NC(=O)c3ccc(OC)cc3)nc3ccccc32)cc1,nt,nt,nt,-0.1%,18.4µM*,16.4µM*
O=C1NC(=O)C(=Cc2cccs2)C(=O)N1,nt,nt,nt,-13.5%,18.4µM*,16.4µM*
O=C(Cc1cccc(F)c1)N1CCN2CCS(=O)(=O)N(C3CC3)C(=O)C2C1 (stereo unspecified),nt,nt,nt,36.4%,nt,nt
COc1cc2c3cc1Oc1c(OC)c(OC)cc4c1[C@@H](Cc1ccc(O)c(c1)Oc1ccc(cc1)C[C@@H]3N(C)CC2)N(C)CC4,-1.1%,-0.3%,nt,nt,?,-21.6%
N#CC(C(=O)C12CC3CC(CC(C3)C1)C2)c1nc2ccccc2[nH]1 (stereo unspecified),10µM*,3.98µM*,-11.4%,21.8%,?,?
CCOC(=O)N1CCN(C(=O)c2ccc3c(=O)n(CCC4=CCCCC4)c(=S)[nH]c3c2)CC1,14.1µM*,-26.3%,?,5.0%,?,?
Nc1nc(F)nc2c1ncn2[C@@H]1O[C@H](CO)[C@@H](O)[C@H]1O,-3.6%,-3.7%,nt,-5.0%,0.058µM*,0.164µM*
O=c1[nH]c(=S)[nH]c(O)c1N=Nc1cccc(S(=O)(=O)N2CCOCC2)c1,-2.8%,5.5%,?,39.8µM*,-18.5%,-14.9%
COc1cccc2c1cc([N+](=O)[O-])c1c(C(=O)O)cc3c(c12)OCO3,?,-15.8%,nt,13.8%,18.4µM*!,11.6µM*!
O=C1CC(CO)CN1 (stereo unspecified),nt,nt,nt,-7.2%,nt,nt
NC1(c2ccccc2)CCC1,nt,nt,nt,-0.2%,nt,nt
C[C@]1(O)CCC2C3CC[C@H]4C[C@@H](OC(=O)[C@@H](N)CCCCN)CC[C@]4(C)C3CC[C@@]21C (stereo partly specified),nt,nt,nt,?,?,25.9µM*
COc1ccc(OCC(=O)N2CCN(C3CCC(c4ccccc4)CC3)CC2)cc1 (stereo unspecified),-7.2%,0.3%,6.1%,?,?,18.4µM*
O=C(Cc1cccc(F)c1)N1CCC2(CC1)NCc1ccccc1-n1ccnc12,nt,nt,nt,3.1%,nt,nt
O=C1NCCOCCCN[C@H]2CCCC[C@@H]12,nt,nt,nt,10.1%,nt,nt
CC(C)c1ccc(C2NCc3ccccc3-n3cccc32)cc1 (stereo unspecified),?,-44.1%,-13.5%,-21.9%,?,20.6µM*
Nc1c(C(=O)NCCN2CCOCC2)c2nc3ccccc3nc2n1Cc1ccco1,0.4%,0.1%,20.6µM*,0.0%,?,14.6µM*
CN1C(=O)CN=C(c2ccc[nH]2)c2cc(Cl)ccc21 (tested in a mixture with another compound),nt,nt,nt,9.7%,1.64µM*,1.3µM*
O=C1NC(=S)N(c2ccccc2F)C(=O)/C1=C\c1cccs1,-87.8%,-11.9%[10 µM],?,31.6µM*,20.6µM*,?
C[C@@]12OC(=O)[C@]1([C@@H](O)[C@@H]1C=CCCC1)NC(=O)[C@H]2CCCl,nt,nt,nt,-8.7%[57.4 µM],nt,nt
CN(C)C(=S)SSC(=S)N(C)C,1µM*!,0.112µM*,?,?,0.146µM*,0.146µM*
COc1cc2c3c(c1OC)Oc1ccc(cc1)C[C@H]1c4c(cc(OC)c(OC)c4Oc4ccc(cc4)C[C@@H]3N(C)CC2)CCN1C,nt,nt,2.3%,-23.2%,16.4µM*,18.4µM*
COc1cc2c(cc1O)-c1c(O)c(OC)cc3c1[C@H](C2)N(C)CC3,-2.7%,-37.0%,nt,nt,-43.2%,?
SMILES,VP16 counter,RORg inh,ELG1 DNA repair,ALOX12 inh,TDP1 cell CPT,DT40 TDP1 no CPT
O=[S+]1([O-])NCC2(CCN(CC3CCCC3)C2)Oc2ncccc21 (stereo unspecified),nt,nt,nt,7.7%[6.33 µM],nt,nt
COc1cccc(CN2CC=C(c3ccc(F)cc3)CC2)c1,-12.9%,-9.7%,-0.4%,-11.5%,-1.4%,-9.2%
Fc1cccc(CC2CCOC3(CCNCC3)C2)c1 (stereo unspecified),nt,nt,nt,20.7%,nt,nt
COc1ccc(CNC(=O)CSCc2cnn(-c3ccccc3)c2-n2cccc2)cc1OC,nt,nt,nt,-19.7%,14.6µM*,13µM*
CC[C@H]1CN2CC[C@H]1C[C@@H]2CNS(=O)(=O)c1ccc(OC)cc1,nt,nt,nt,28.4%[176 µM],nt,nt
CC(C)OP(=O)(OC(C)C)C(Nc1ccc([N+](=O)[O-])cc1)c1cccc([N+](=O)[O-])c1 (stereo unspecified),2.4%,29.4%,15.6%,-14.6%,?,18.4µM*
COc1ccc(CNCCc2ccc(Cl)cc2)c(OC)c1OC,-11.0%,-21.5%,?,?,16.4µM*,9.2µM*
COc1ccc(OC)c(C(Nc2ccccc2)P(=O)(OC(C)C)OC(C)C)c1 (stereo unspecified),-3.7%,8.8%,?,0.0%,?,16.4µM*
N#Cc1cccc(NC(=O)NC[C@H]2C[C@@H]3CCN2C[C@@H]3CN2CCN(c3ccccn3)CC2)c1,nt,nt,nt,7.6%,nt,nt
CCOC(=O)[C@]12Cc3ccsc3[C@H]1N(Cc1ccccc1)C(=O)c1ccccc12,nt,nt,nt,-2.0%,?,18.4µM*
CC(=O)c1cccc(NC(=O)c2cccn(Cc3cccc(C)c3)c2=O)c1,nt,nt,nt,-9.6%,23.1µM*,20.6µM*
